{"source": "paper PMC7862700", "about": "“An all-to-all approach to the identification of sequence-specific readers for epigenetic DNA modifications on cytosine”", "assay_in_all_cases": "DAPPL (digital affinity profiling via proximity ligation, sequencing); 10 mM Tris-HCl pH 7.5, 50 mM NaCl, 1 mM DTT, 4% glycerol, room temperature, 30 min; GST-TFs on glutathione beads, 16-mer random dsDNA library, 0.1% formaldehyde crosslink after washing; high values mean tight binding", "key": {"[1]": {"biological_target": "T1, FEV (Homo sapiens, UniProt Q99581 1-238)", "T1 sequence": "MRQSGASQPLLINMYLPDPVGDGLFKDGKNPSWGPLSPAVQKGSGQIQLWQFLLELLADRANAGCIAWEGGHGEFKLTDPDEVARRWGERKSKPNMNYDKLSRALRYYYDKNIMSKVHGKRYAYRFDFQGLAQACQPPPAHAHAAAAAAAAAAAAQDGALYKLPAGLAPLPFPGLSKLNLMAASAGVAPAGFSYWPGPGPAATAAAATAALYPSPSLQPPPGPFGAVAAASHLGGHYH", "conditions": "protein: recombinant; tags: N-terminal GST; dsDNA, one strand shown", "procedure,_shortened": "(§1)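 In yeast, human transcription factors were expressed with a GST fusion, then pulled down on glutathione beads and given DNA barcodes. Pooled with a tag-only sample, they were exposed to 200 nmole of a 16-mer random double-stranded DNA library (Tris/NaCl/DTT/glycerol buffer, room temperature, 30 min), washed, crosslinked with 0.1% formaldehyde, proximity-ligated using BsaI/T4 ligase for 1 h at 37 °C, PCR-amplified and read on an Illumina NextSeq500. Each hexamer's frequency of reads for a factor, divided by the matching frequency for the tag-only sample, gives the binding signal.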"}, "[2]": {"biological_target": "ETV5 (Homo sapiens, UniProt P41161 1-510)", "sequence (P41161 whole entry)": "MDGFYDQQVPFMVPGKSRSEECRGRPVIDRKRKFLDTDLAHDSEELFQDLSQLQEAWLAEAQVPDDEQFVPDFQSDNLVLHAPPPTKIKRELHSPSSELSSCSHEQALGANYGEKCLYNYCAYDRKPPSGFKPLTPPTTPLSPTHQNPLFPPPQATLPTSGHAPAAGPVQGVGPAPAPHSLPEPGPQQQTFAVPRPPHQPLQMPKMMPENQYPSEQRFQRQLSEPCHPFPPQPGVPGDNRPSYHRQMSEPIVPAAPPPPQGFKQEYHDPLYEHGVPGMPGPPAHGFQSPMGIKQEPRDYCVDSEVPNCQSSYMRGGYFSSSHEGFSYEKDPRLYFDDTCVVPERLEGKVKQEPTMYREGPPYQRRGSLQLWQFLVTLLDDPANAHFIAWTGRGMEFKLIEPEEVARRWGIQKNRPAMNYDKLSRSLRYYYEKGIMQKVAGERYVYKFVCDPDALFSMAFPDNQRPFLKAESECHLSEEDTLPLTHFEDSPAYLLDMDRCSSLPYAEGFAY", "conditions": "protein: recombinant; tags: N-terminal GST; dsDNA, one strand shown", "procedure,_shortened": "as §1"}, "[3]": {"biological_target": "HSF1 (Homo sapiens, UniProt Q00613 1-529)", "sequence (Q00613 whole entry)": "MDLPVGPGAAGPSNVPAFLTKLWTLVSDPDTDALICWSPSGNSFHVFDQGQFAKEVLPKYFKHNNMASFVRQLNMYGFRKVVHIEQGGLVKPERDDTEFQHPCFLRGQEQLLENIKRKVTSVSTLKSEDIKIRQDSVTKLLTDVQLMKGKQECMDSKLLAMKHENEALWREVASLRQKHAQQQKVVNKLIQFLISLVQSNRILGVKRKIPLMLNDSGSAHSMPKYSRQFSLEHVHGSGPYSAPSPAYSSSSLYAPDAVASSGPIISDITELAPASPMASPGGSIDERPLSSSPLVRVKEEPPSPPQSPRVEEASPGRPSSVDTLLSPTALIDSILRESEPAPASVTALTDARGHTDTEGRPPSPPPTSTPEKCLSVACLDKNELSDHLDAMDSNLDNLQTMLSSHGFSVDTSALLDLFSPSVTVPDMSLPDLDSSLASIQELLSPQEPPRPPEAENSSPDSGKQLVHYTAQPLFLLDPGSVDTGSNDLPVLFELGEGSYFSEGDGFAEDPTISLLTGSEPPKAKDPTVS", "conditions": "protein: recombinant; tags: N-terminal GST; chain copies: 3; dsDNA, one strand shown", "procedure,_shortened": "as §1"}, "[4]": {"biological_target": "T2, SPIC (Homo sapiens, UniProt Q8N5J4 1-248)", "T2 sequence": "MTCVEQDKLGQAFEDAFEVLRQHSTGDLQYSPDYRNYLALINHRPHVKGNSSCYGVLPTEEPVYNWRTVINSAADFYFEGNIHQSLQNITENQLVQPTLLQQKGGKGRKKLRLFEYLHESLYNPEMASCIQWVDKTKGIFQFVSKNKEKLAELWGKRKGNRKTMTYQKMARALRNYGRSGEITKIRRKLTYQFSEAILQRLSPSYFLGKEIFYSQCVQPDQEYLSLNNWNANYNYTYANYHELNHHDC", "conditions": "protein: recombinant; tags: N-terminal GST; dsDNA, one strand shown", "procedure,_shortened": "as §1"}, "[5]": {"biological_target": "ELF4 (Homo sapiens, UniProt Q99607 1-663)", "sequence (Q99607 whole entry)": "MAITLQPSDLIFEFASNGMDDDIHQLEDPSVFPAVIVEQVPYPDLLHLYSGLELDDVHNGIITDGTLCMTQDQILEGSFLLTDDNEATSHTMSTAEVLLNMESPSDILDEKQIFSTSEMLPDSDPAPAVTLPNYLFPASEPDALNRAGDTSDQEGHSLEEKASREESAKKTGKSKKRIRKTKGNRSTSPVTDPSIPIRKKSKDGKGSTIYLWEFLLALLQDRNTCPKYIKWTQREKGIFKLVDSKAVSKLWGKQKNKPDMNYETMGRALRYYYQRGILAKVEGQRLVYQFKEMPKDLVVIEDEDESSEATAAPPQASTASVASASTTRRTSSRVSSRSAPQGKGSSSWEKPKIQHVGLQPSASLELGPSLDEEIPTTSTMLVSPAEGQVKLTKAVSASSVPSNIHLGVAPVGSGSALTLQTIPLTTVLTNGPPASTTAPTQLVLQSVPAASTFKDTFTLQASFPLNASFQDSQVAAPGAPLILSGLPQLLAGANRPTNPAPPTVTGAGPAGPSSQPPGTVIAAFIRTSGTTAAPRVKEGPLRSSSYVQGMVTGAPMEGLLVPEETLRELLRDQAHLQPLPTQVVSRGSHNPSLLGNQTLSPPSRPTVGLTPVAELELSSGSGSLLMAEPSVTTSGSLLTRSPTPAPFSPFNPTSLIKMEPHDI", "conditions": "protein: recombinant; tags: N-terminal GST; dsDNA, one strand shown", "procedure,_shortened": "as §1"}, "[6]": {"biological_target": "T3, ELK4 (Homo sapiens, UniProt P28324-2 1-405)", "T3 sequence": "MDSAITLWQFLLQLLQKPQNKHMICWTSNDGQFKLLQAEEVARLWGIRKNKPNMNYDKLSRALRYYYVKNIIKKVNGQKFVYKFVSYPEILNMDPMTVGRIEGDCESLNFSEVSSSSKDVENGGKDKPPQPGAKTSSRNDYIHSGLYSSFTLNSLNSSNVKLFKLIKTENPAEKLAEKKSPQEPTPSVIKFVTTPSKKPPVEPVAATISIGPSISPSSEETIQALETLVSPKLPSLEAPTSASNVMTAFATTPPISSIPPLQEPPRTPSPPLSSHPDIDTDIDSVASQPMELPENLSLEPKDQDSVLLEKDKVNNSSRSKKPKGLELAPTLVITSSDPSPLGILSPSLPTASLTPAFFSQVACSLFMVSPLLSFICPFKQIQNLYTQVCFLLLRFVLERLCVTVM", "conditions": "protein: recombinant; tags: N-terminal GST; dsDNA, one strand shown", "procedure,_shortened": "as §1"}, "[7]": {"biological_target": "T4, ETV2 (Homo sapiens, UniProt O00321 1-342)", "T4 sequence": "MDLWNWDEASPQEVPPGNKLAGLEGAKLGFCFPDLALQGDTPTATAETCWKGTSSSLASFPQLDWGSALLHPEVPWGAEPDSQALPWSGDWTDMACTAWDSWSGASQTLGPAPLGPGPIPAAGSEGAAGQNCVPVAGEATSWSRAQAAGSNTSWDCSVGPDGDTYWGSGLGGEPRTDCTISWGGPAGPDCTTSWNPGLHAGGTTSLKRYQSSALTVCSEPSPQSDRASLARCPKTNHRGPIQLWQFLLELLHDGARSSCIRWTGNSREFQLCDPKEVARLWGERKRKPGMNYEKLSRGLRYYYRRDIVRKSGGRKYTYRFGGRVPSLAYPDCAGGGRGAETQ", "conditions": "protein: recombinant; tags: N-terminal GST; dsDNA, one strand shown", "procedure,_shortened": "as §1"}, "[8]": {"biological_target": "T5, ELF3 (Homo sapiens, UniProt P78545 1-371)", "T5 sequence": "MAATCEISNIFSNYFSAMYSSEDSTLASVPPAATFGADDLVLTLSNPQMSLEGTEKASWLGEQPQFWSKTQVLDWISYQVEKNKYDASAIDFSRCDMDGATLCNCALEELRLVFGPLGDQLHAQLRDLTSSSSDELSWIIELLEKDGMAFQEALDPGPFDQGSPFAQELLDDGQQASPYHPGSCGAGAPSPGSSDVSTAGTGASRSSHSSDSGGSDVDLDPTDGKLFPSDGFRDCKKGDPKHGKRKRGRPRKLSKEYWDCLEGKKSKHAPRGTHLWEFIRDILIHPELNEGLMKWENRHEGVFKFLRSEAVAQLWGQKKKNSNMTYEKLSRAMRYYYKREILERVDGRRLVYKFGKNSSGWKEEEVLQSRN", "conditions": "protein: recombinant; tags: N-terminal GST; dsDNA, one strand shown", "procedure,_shortened": "as §1"}, "[9]": {"biological_target": "CRX (Homo sapiens, UniProt O43186 1-299)", "sequence (O43186 whole entry)": "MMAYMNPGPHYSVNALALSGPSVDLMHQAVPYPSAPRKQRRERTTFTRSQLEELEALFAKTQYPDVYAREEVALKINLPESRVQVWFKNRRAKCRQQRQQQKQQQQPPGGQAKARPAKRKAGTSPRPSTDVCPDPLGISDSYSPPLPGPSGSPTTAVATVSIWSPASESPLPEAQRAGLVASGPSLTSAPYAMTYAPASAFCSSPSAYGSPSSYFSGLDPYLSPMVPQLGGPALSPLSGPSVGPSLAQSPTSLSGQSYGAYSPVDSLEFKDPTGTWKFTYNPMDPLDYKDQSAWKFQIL", "conditions": "protein: recombinant; tags: N-terminal GST; dsDNA, one strand shown", "procedure,_shortened": "as §1"}}}
{"sequence": "CACGTA", "values": [{"measurement": "binding signal", "setting": "[1]", "value": "1.1 fold enrichment (6-mer frequency, TF over GST control)"}, {"measurement": "binding signal", "setting": "[2]", "value": "1.13 fold enrichment (6-mer frequency, TF over GST control)"}, {"measurement": "binding signal", "setting": "[3]", "value": "1.05 fold enrichment (6-mer frequency, TF over GST control)"}, {"measurement": "binding signal", "setting": "[4]", "value": "1.22 fold enrichment (6-mer frequency, TF over GST control)"}, {"measurement": "binding signal", "setting": "[5]", "value": "1.2 fold enrichment (6-mer frequency, TF over GST control)"}, {"measurement": "binding signal", "setting": "[6]", "value": "1.23 fold enrichment (6-mer frequency, TF over GST control)"}, {"measurement": "binding signal", "setting": "[7]", "value": "1.09 fold enrichment (6-mer frequency, TF over GST control)"}, {"measurement": "binding signal", "setting": "[8]", "value": "1.18 fold enrichment (6-mer frequency, TF over GST control)"}, {"measurement": "binding signal", "setting": "[9]", "value": "1.06 fold enrichment (6-mer frequency, TF over GST control)"}]}
